MRP reversal = compounds reversing MRP-mediated drug resistance; H69AR cells + 2 uM doxorubicin, CellTiter-Glo, 72 h; differential viability (reversal), % at 10 µM; 85,000 tested, 0.04% active;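 active = viability drop by adding the cancer drug above about 55%, with treated viability meeting a 40% cutoff, limit read from the data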;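 note: viability without doxorubicin minus viability with 2 µM doxorubicin for each compound; larger differential means the compound sensitizes cells more to doxorubicin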
MRP1 act = activates MRP-1; 140,000 tested, 0.61% active; H69AR cells + doxorubicin, viability rescue, CellTiter-Glo; viability increase, % at 10 µM;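 active = viability gain under doxorubicin at or above a set limit, the compound median plus 3 SD, cut at about 4.7% in these data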;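 note: MRP-1 overexpressing cells given doxorubicin 25 µM after compound pretreatment; 18-22 h compound pretreatment then 72 h with doxorubicin before readout; 0% = doxorubicin-only wells and 100% = vehicle-treated cells without doxorubicin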
DAT uptake mod = human DAT dopamine uptake with cocaine, either direction | B-score at 10 µM | AID 449768 | 110,000 tested, 1.3% active | Q01959 | LLC-PK1 hDAT cells, [14C]-dopamine uptake with cocaine IC80; actives deviate in either direction;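 active = Z score or B-score, a plate-position-corrected score, falls beyond the plate's 99.7% confidence bounds, in either direction; inactive = both scores lie inside the 99.7% bounds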;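 note: scored against the spread of the other compound wells on the same plate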
Target sequence (Q01959 whole entry, looked up): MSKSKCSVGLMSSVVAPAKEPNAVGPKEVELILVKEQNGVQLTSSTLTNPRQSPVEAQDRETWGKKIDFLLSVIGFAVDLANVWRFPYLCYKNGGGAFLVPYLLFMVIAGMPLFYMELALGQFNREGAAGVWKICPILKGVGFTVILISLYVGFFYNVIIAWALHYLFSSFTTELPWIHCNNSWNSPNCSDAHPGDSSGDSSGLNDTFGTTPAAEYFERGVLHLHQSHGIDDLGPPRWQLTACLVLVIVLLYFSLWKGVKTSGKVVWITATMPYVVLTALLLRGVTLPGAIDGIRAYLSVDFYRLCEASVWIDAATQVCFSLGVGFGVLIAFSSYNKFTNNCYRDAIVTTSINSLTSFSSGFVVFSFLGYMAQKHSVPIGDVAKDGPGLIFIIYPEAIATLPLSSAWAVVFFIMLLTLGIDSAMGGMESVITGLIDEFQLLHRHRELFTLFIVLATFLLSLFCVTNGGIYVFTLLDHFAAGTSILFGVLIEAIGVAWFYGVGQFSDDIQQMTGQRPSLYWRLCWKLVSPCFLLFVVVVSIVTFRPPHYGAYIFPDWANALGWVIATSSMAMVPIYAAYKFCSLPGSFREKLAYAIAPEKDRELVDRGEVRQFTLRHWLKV
Active calls of the source: *; / = no result shown; ! = a repeat was not active. Shown are actives, neighbours in structure and some others; about 1.5% of the full set was active somewhere.

SMILES	MRP reversal	MRP1 act	DAT uptake mod
Cn1nnnc1SC(C(=O)Nc1cccc(C(F)(F)F)c1)c1ccccc1 (centres undefined)	/	-2.3	/
Clc1cc(Cl)cc(Nc2ncn[nH]2)c1	/	-0.9	0.62
C=CCn1c(CCNC(=O)c2ccccc2F)nnc1SCC(=O)Nc1nc2ccccc2s1	-5.7	-1.3	0.867
COc1ccc(-c2cc(=O)c3ccccc3n2C)cc1	-3.8	0.1	0.0385
Cc1ccc(NC(=O)c2ccc3c(c2)OCCO3)cc1S(=O)(=O)Nc1cccc(Cl)c1	/	3.6	/
Nn1c(SCC(=O)Nc2ccccc2F)nc2ccccc2c1=O	10.6	8.8*	-1.08
COc1ccccc1-n1c(SCC(=O)N2CCc3ccccc32)nc2c(c1=O)SCC2	14.5	-5.1	1.16
CCOC(=O)c1oc2ccccc2c1NC(=O)c1ccc2c(c1)OCO2	-14.0	1.4	-0.144
COc1ccc(C2C(C(=O)c3ccc(C)o3)=C(O)C(=O)N2c2cc(C)on2)cc1OC (centres undefined)	4.1	-0.6	0.394
COc1ccc(NS(=O)(=O)c2ccc3nc(COc4ccc(C#N)cc4)[nH]c3c2)cc1	/	3.7	/
Cc1noc(/C=C/N(C)C)c1S(=O)(=O)N1CCCC(C(=O)N2CCCCC2)C1 (centres undefined)	9.3	1.0	0.283
CCOC(=O)CCCNc1ccc([N+](=O)[O-])cc1[N+](=O)[O-]	/	-0.4	/
COc1ccc(Cc2nc3ccccc3n2CC(=O)N/N=C/c2ccccc2)cc1OC	/	0.1	/
COc1ccc(-n2c(SC3CCOC3=O)nc3ccccc32)cc1 (centres undefined)	-4.4	1.7	0.00991
O=C(NC(=S)Nc1ccccc1)c1cc(-c2ccccc2)nc2ccccc12	/	-1.3	0.148
CCc1c(C)sc(NC(=O)c2cc(CC(C)C)on2)c1C#N	-20.0	8.0*	-0.00841
NC(=O)[C@@H]1CCCNc2c(I)cc([N+](=O)[O-])cc2C(=O)N[C@@H](Cc2ccccc2)C(=O)N[C@@H](Cc2cnc[nH]2)C(=O)N1	/	-0.2	1.15
COc1ccccc1N1CCN(C(=O)c2ccc3[nH]c4c(c3c2)CC(C)CC4)CC1 (centres undefined)	/	-4.4	/
Fc1ccc([C@@H]2CCNC[C@H]2COc2ccc3c(c2)OCO3)cc1	/	/	-3.66*!
C=CCSc1nc(-c2ccccc2)c2cc(Cl)ccc2n1	/	-0.6	-1.61*
CCC(C(=O)NCc1ccco1)N(C(=O)CNS(=O)(=O)c1ccccc1)C1CCCCC1 (centres undefined)	1.0	-1.2	4.49*
Cc1csc(NC(=O)CSc2nnc(-c3ccccn3)n2-c2ccc(C)c(C)c2)n1	-0.3	-0.4	2.68*
O=C(NCCSCc1ccccc1)c1ccc(F)cc1	/	-1.7	/
Cc1c(Br)c([N+](=O)[O-])nn1CC(=O)NCc1cccnc1	9.3	-3.1	0.123
CC(C)(CO)Nc1ccc([N+](=O)[O-])cc1[N+](=O)[O-]	/	-3.0	-2.64*
SMILES	MRP reversal	MRP1 act	DAT uptake mod
COc1ccc(N2C(=O)CC2(C#N)c2ccc(OCc3ccccc3)cc2)cc1 (centres undefined)	/	-0.4	/
O=C(NCC1CCCC(CNC(=O)N2CCc3ccccc32)C1)N1CCc2ccccc21 (centres undefined)	/	-5.0	2.36
COc1cccc(SCc2noc(C(=O)NCCC(C)C)c2C(=O)NCCC(C)C)c1	/	/	0.389
COc1ccc(/C=C2/N=C(SC3CCOC3=O)N(c3cccc(OC)c3)C2=O)cc1 (centres undefined)	/	5.2*	/
O=C(CSCc1cccc(Cl)c1)N/N=C/c1ccc(OCC(=O)N2CCCCC2)cc1	/	-2.9	1.53
Cc1noc(C)c1CSc1nnc(-c2ccccc2)n1Cc1ccco1	17.0	-0.9	0.214
C/C(=N\NC(=O)c1c(-c2ccccc2Cl)noc1C)c1cccc(NC(=O)C(C)C)c1	/	0.2	/
COc1ccc(N2CCN(c3oc(COc4ccccc4)nc3C#N)CC2)cc1	18.6	1.7	-0.0983
O=C(COc1ccc2ccccc2c1)NCCNC(=O)COc1ccc2ccccc2c1	-2.6	-1.1	0.0358
CN(C)C(CNS(=O)(=O)c1ccc(Cl)cc1)c1cccnc1 (centres undefined)	-4.4	-0.3	-0.628
Nc1cc2nc3ccccc3oc-2cc1=O	/	/	-0.891
COc1ccc(NC(=O)c2oc3ccccc3c2NC(=O)c2ccc3c(c2)OCO3)cc1	/	8.4*	1.44
CCC(C)(C)n1nnnc1CN(Cc1ccco1)Cc1cc2cc3c(cc2[nH]c1=O)OCO3	11.9	-0.8	0.392
CC(C)OC(=O)CSc1nnc2n1C(C)(C)Cc1ccccc1-2	/	181.0*	0.717
N#Cc1c(NC(=O)CSc2nnc(-c3ccncc3)n2CC2CCCO2)sc2c1CCCC2 (centres undefined)	/	-3.1	2.55
CCCCN(CC)Cc1ccc(CNC(=O)Nc2ccc(OCC)cc2)o1	-2.8	-3.2	-4.12*
CC(C)NC(=O)CSc1nnc(C2CC2)n1-c1ccccc1	3.3	-1.1	0.151
O=C(Nc1ccc(Cl)cc1)N1CCN(c2ccc3nnc(-c4ccc(F)cc4)n3n2)CC1	/	-4.9	2.8*
O=C(NC(=S)Nc1ccccn1)c1cc(-c2ccccc2)nc2ccccc12	/	7.5*	/
Cc1[nH]n(-c2ccccc2)c(=O)c1C1(C(F)(F)F)C(=O)N(c2ccccc2)C2=C1C(=O)CC(C)(C)C2 (centres undefined)	/	0.5	-0.934
Cc1noc(/C=C/N(C)C)c1S(=O)(=O)N1CCCC(C(=O)NCc2ccccc2Cl)C1 (centres undefined)	8.0	7.6*	/
O=C(CN1C(=O)c2ccccc2C1=O)N1CCN(C2c3ccccc3-c3ccccc32)CC1	/	-2.1	/
O=C(Nc1ccccc1Cl)N1CCN(c2ccc3nnc(-c4ccccc4)n3n2)CC1	22.5	-1.3	0.381
CCCCN(C)CCC(=O)Nc1ccc(C)cc1	/	-1.1	/
Cc1ccccc1N=C(NOCc1ccc(Cl)cc1Cl)c1nonc1N	-0.4	1.0	0.502
SMILES	MRP reversal	MRP1 act	DAT uptake mod
Cc1nn(C)c(C)c1S(=O)(=O)N1CCC(C(=O)NC2CCCCC2)CC1	5.0	-0.2	-0.0176
Cc1ccc(C(=O)NC(=S)NCC2CCCO2)cc1Br (centres undefined)	/	-1.3	/
O=C(Nc1ncn[nH]1)c1cc(S(=O)(=O)Nc2ccc(Cl)cc2)ccc1Cl	/	0.6	/
Cc1nc(N2CCN(c3ccccc3)CC2)[nH]c(=O)c1Cc1ccccc1	-11.5	-1.9	0.197
N#Cc1nc(COc2ccc(Cl)cc2)oc1N1CCN(Cc2ccccc2)CC1	/	4.8*	0.0182
O=S(=O)(Nc1nc2ccccc2s1)c1ccc(Cl)s1	-8.3	-2.5	-3.6*
O=C(Nc1ccc(O)cc1)C1CCCO1 (centres undefined)	7.1	27.8*	-0.142
COc1cc(C(=S)N2CCCC2)cc(Cl)c1OCC(=O)Nc1ccc(C)cc1C	/	-0.1	/
Cc1noc(/C=C/N(C)C)c1S(=O)(=O)N1CCCC(C(=O)NCc2ccc(Cl)cc2)C1 (centres undefined)	10.6	4.9*	-1.46
CCCCCC(=O)Nc1cccc(C2=NOC3(C2)C[C@H](C(N)=O)N(C(=O)c2ccccc2)C3)c1 (some centres undefined)	/	/	0.675
CC(C)C(=O)Nc1cccc(NC(=S)NC(=O)c2ccccc2Cl)c1	/	-2.5	0.391
O=C(Nc1cccc(-c2nnc(-c3ccco3)o2)c1)C(c1ccccc1)c1ccccc1	-6.5	1.2	-0.569
Cc1ccc(OCc2nnc(SCC(=O)Nc3cccc4ccccc34)n2-c2ccccc2)cc1	-18.9	6.3*	0.993
CN(C)c1ccc(/C=N/c2cc(-c3ccccc3)nn2-c2ccccc2)cc1	/	1.0	-0.471
